A selection: hits, their analogues and other compounds. The true share with any hit is near 0.51%.
E coli growth-1 = reduces bacterial viability in AddAB counter-screen | E. coli V3065 growth, OD600 absorbance, 18 h | inhibition, % at 11.9 µM | 330,000 compounds, 0.27% hits | AID 449728;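 active means inhibition above the campaign's mean inhibition across all tested compounds plus 3 SD, cut at about 9.9% in these data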;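 further: uninfected addAB+ strain grown without phage in ampicillin broth; 0% = DMSO wells and 100% = ciprofloxacin 0.95 µg/ml wells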
AddAB inh = less growth of phage-infected E. coli with AddAB; E. coli expressing H. pylori AddAB, absorbance growth; inhibition, % at 11.9 µM; 330,000 compounds, 0.29% hits; in the data active means inhibition above about 12%;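 further: 0% = vehicle wells of infected cells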
phage Ecoli inh = E. coli growth loss with phage present | growth absorbance | inhibition, % at 11.9 µM | 360,000 compounds, 0.26% hits | AID 651602; in the data active means inhibition above about 11%
E coli growth-2 = inhibitors of Escherichia coli growth; OD600, 23 h; hits give low values; OD600 absorbance (concentration not given with the values); 330,000 compounds, 0.21% hits; AID 1053175;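 active means OD600 absorbance below the run mean of sample wells minus 3.6 SD, in any replicate, cut at about 0.56 in these data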
Tat export inh = blocks Tat-dependent protein export in E. coli. E. coli MC4100 TorA-mCherry Tat export, fluorescence. inhibition, % at 10 µM. 340,000 compounds, 0.036% hits. AID 488895;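 active means mean replicate inhibition at least 50% and at least half of replicates individually reaching 50%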;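 further: exported cargo escapes ClpAP degradation while cytoplasmic cargo is degraded and loses fluorescence; 0% = median of neutral control wells and 100% = median of NaSCN control wells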
AddAB confirm = confirmation screen: growth loss of phage-infected E. coli expressing H. pylori AddAB | inhibition, % at 11.9 µM | E. coli V3065 expressing H. pylori AddAB, T4 phage, OD; T4 phage with gene 2 nonsense mutations | shares compounds with AddAB inh | AID 488942 | 880 compounds, 64% hits;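 active means mean inhibition above a set limit taken from the earlier primary screen, cut at about 13% in these data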;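 further: higher means less bacterial growth since AddAB block lets phage replicate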
RecBCD counter = AddAB counter-screen: growth loss of RecBCD+ E. coli infected with mutant T4 phage | inhibition, % at 11.9 µM | shares compounds with AddAB inh | E. coli V66 + mutant T4 phage, OD growth | 880 compounds, 73% hits;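 active means mean inhibition above the mean of solvent-only control wells plus 3 SD, cut at about 4% in these data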;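 further: optical density read after an 18 h incubation at 37 °C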
Bact viability = reduces bacterial viability, AddAB inhibitor counter-screen. shares compounds with AddAB inh. absorbance (AddAB counterscreen). inhibition, % at 11.9 µM. 880 compounds, 35% hits; in the data active means inhibition above about 25%
An asterisk follows results filed as active.

`O=C(N/N=C/c1ccc([N+](=O)[O-])o1)C(O)c1ccccc1` (stereo unspecified) gave E coli growth-1 15*, AddAB inh 86*, phage Ecoli inh 11, Tat export inh -20, AddAB confirm 96*, RecBCD counter 11* and Bact viability 29*.
Screening CCOC(=O)N1CCN(c2c(NCCCN3CCCCCC3)c(=O)c2=O)CC1 returned E coli growth-1 5, AddAB inh 12*, phage Ecoli inh 3, E coli growth-2 0.75, Tat export inh -2, AddAB confirm 0, RecBCD counter 1 and Bact viability -2.
For COC(=O)[C@@]12CCCN1C(c1ccc(-c3ccc(C(C)=O)cc3)c(OC)c1)C1C(=O)N(C)C(=O)C12 (stereo partly specified) the results were E coli growth-2 0.64.
For O=C1c2cccnc2-c2ncccc21 the results were E coli growth-1 1, AddAB inh 0, phage Ecoli inh 2, E coli growth-2 0.71 and Tat export inh -2.
For CCN(c1cccc(C)c1)S(=O)(=O)c1cccc2nsnc12 the results were E coli growth-1 -1, AddAB inh 1, phage Ecoli inh 3, E coli growth-2 0.68 and Tat export inh -23.
For O=C(NNc1ccccc1)c1ccccc1 the results were phage Ecoli inh 4, E coli growth-2 0.68 and Tat export inh 5.
Screening Cc1[nH]n(-c2ccccc2)c(=O)c1C(=O)c1ccc(Cl)cc1 returned E coli growth-1 96*, AddAB inh 97*, phage Ecoli inh 0, E coli growth-2 0.68, Tat export inh -1, AddAB confirm 0, RecBCD counter -2 and Bact viability -6.
`S=C(NCc1ccccc1)Nc1ccc(Cl)cc1` gave E coli growth-1 6, AddAB inh 4, phage Ecoli inh 5, E coli growth-2 0.6 and Tat export inh -7.
For CC12CCC(C(=O)N(CSC(=S)NN=Cc3ccccc3O)C1=O)C2(C)C (stereo unspecified) the results were E coli growth-2 0.7.
`O=C(COC(=O)COc1ccccc1)Nc1ncc([N+](=O)[O-])s1` gave E coli growth-1 7, AddAB inh 13*, phage Ecoli inh 2, E coli growth-2 0.59, Tat export inh -10, AddAB confirm 33*, RecBCD counter 5.7* and Bact viability 15.
For Cc1cc(C)c2c(NC(=O)CCl)nn(C)c2n1 the results were E coli growth-1 65*, AddAB inh 93*, phage Ecoli inh 0, E coli growth-2 0.71, Tat export inh 0, AddAB confirm 2, RecBCD counter 0 and Bact viability 0.
For Cc1ccc2c(c1)n([O-])c1c([n+]2=O)CCCC1 the results were E coli growth-1 1, AddAB inh 1, phage Ecoli inh -1, E coli growth-2 0.69 and Tat export inh -4.
Screening CCCCCCCOC(=O)C[N+](C)(C)CCOC1CC2CCC1(C)C2(C)C (stereo unspecified) returned phage Ecoli inh 5, E coli growth-2 0.32* and Tat export inh 22.
`CCOC(=O)CC1C(C(=O)OCC)ON2OC(C(=O)OC)C(C(=O)OCC)C12` (stereo unspecified) gave E coli growth-1 21*, AddAB inh 46*, phage Ecoli inh 1, E coli growth-2 0.67, Tat export inh -4, AddAB confirm -3, RecBCD counter 1 and Bact viability -2.
Screening CCC(=O)NC(c1ccc(C)cc1)c1cc(Cl)c2cccnc2c1O (stereo unspecified) returned E coli growth-1 25*, AddAB inh 21*, Tat export inh -11, AddAB confirm 16*, RecBCD counter 17* and Bact viability 14.
Screening COc1ccc(CC2CN3C(=NCC3C)N2CC(C)NC(=O)CCC2CCCCC2)cc1 (stereo unspecified) returned E coli growth-2 0.67.
